# Screen size: about 16,000 compounds; about 2,600 (16%) were called active. Another 20% or so got no clear call; they are omitted. The call rests on the fitted dose curve; in most records, active means well fitted curve in the direction sought with a large enough effect; inconclusive means small, poorly fitted or top-dose-only effect, or effect the other way; inactive means no such curve, though single readings can be large or run the other way. These entries were drawn from the full list.
# Target: Cytochrome P450 2D6 (Homo sapiens) (UniProt P10635)
# Assay: Cytochrome panel assay with activity outcomes
# Details: recombinant CYP, pro-luciferin dealkylation, luminescence, p450-cyp2d6; series mostly up to 57.1 µM
# Chain of Cytochrome P450 2D6 (Homo sapiens) (P10635 whole entry, looked up): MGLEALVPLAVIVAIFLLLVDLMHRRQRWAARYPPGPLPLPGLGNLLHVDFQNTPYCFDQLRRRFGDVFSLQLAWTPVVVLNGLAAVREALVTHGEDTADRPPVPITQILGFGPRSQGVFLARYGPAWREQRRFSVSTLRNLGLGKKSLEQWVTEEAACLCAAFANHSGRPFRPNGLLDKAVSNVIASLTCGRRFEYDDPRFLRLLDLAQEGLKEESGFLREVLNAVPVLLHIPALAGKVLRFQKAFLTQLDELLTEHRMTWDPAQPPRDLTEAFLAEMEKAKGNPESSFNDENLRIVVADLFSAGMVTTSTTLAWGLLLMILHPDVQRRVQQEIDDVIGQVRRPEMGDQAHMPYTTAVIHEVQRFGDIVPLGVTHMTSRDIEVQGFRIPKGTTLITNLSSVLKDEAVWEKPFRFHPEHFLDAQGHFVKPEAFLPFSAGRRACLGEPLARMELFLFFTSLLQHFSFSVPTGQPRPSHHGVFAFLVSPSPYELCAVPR
row,Compound,AC50
1,Clc1ccc(COn2c(-c3ccccc3)nc3ccccc32)cc1,15.8 µM (active)
2,CCS(=O)(=O)N1CCN(c2c(Cl)cccc2[N+](=O)[O-])CC1,inactive
3,Cn1c(=O)c2[nH]cnc2n(C)c1=O,inactive
4,Cc1[nH]n(-c2ccccc2)c(=O)c1CCOC(=O)c1cccc(C(F)(F)F)c1,inactive
5,CCCc1c(O)c2ccccc2n(-c2ccccc2)c1=O,inactive
6,Cc1ccc(S(=O)(=O)Nc2nc3ccccc3nc2N2CCc3ccccc3C2)cc1,inactive
7,Cc1cccc(CNc2nc(-c3ccccc3CN(C)C)nc3ccccc23)c1,12.6 µM (active)
8,O=C(CCn1nc(-c2ccc(Cl)cc2)ccc1=O)NCc1ccccn1,inactive
9,CN(C)CC(O)COc1ccc(C(C)(C)c2ccc(OCC(O)CN(C)C)cc2)cc1 (stereo not given),inactive
10,COc1ccc(NC(=O)c2cc(-c3cccnc3)nc3ccc(C)cc23)cc1OC,inactive
11,O=c1cc(O)cc(/C=C\c2ccc(O)c(O)c2)o1,inactive
12,CC(CCc1ccccc1)NC(=O)C(=O)NCCO (stereo not given),inactive
13,O=c1oc2cc(Oc3ccc(C(F)(F)F)cc3[N+](=O)[O-])ccc2c2c1CCCC2,inactive
14,COc1ccc2nc3oc(C(=O)NCc4cccs4)cc3cc2c1,inactive
15,O=C(Oc1ccccc1[N+](=O)[O-])c1cccnc1,inactive
16,CC1(C)C2([N+](=O)[O-])CN3CC1([N+](=O)[O-])CN(C2)C31CCCC1,inactive
17,C=CCn1c(SCc2ccccc2)nc2scc(-c3ccc(C)o3)c2c1=O,inactive
18,N[C@@H](C(=O)O)c1ccc(C(=O)O)c(O)c1,inactive
19,CC(=O)NNC(=O)C(O)(c1ccccc1)c1ccccc1,inactive
20,COc1ccc2[nH]cc(CCNc3nc(-c4cccnc4)nc4ccccc34)c2c1,6.31 µM (active)
21,Clc1ccc2[nH]cc(-c3nnnn3-c3ccccc3)c2c1,28.2 µM (active)
22,COC(=O)[C@@]1(Cc2ccc(OC)cc2)[C@@H]2C(=CC(=O)[C@H]2CC(=O)C(=O)N(C)C)CN1C(=O)c1ccccc1,inactive
23,O=c1c(-c2ccc(F)c(F)c2)nc2cncnc2n1-c1ccccc1,inactive
24,COc1cc(NC(=O)C2CCN(S(=O)(=O)c3cccc4nonc34)CC2)cc(OC)c1,0.562 µM (active)
25,CCn1c(N2CCN(C(=O)Nc3ccc(F)cc3)CC2)nc2ccccc21,inactive
26,COC(=O)[C@@]1(Cc2ccc(F)cc2)[C@@H]2[C@@H](CC(=O)[C@H]2CC(=O)C(=O)N(C)C)CN1C(=O)c1ccccc1,inactive
27,CC(C)Oc1ccc(CNC(=O)CC(c2ccccc2)c2cc(Cl)ccc2O)cc1 (stereo not given),14.1 µM (active)
28,O=C(Nc1ccc(Cl)cc1)c1cnc(-c2ccccc2)nc1-c1ccccc1,inactive
29,CCCCOc1ccccc1C1CC(=O)NC2=C1C(=O)CCC2 (stereo not given),inactive
30,CN1CCc2c(c3ccccc3n2C)C1,12.6 µM (active)

# — PubChem BioAssay AID1851 (National Center for Advancing Translational Sciences (NCATS), 2009)
